Substitutions are numbered along the chain they refer to.

The source of these data is PMC11006913.

What all share (test): PBM; 200 nM protein, PBS
Holding throughout (conditions): dsDNA, one strand shown

The target of test [1] is T1, PAX4 (Homo sapiens, UniProt O43316 9-242, R200K).
T1 sequence: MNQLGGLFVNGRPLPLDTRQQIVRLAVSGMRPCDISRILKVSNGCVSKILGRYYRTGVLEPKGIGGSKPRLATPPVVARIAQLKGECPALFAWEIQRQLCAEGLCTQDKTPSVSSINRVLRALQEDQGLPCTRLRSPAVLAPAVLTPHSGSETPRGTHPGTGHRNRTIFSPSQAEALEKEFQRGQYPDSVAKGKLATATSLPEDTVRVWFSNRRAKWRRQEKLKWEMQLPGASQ

For test [2], the target named is T2, PAX4 (Homo sapiens, UniProt O43316 9-242).
T2 sequence: T1 sequence with K192R

For test [3], the target named is T3, PAX4 (Homo sapiens, UniProt O43316 9-242, R200Q).
T3 sequence: T1 sequence with K192Q

Test [4] concerns the target T4, PAX4 (Homo sapiens, UniProt O43316 9-242, F177V).
T4 sequence: T1 sequence with F169V, K192R

Test [5] concerns the target T5, PAX4 (Homo sapiens, UniProt O43316 9-242, F177Y).
T5 sequence: T1 sequence with F169Y, K192R

Test [6] deals with T6, PAX4 (Homo sapiens, UniProt O43316 9-242, R227W).
T6 sequence: T1 sequence with K192R, R219W

In test [7] the target is PROP1 (Homo sapiens, UniProt O75360 56-141).
Chain of PROP1 (Homo sapiens, UniProt O75360 56-141) (O75360 56-141): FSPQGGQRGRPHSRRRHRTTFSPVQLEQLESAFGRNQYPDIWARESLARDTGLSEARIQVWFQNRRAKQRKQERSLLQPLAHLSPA
Test [8] has as its target PROP1 (Homo sapiens, UniProt O75360 56-141, R99H).
Test [9] addresses PROP1 (Homo sapiens, UniProt O75360 56-141, F88S).
The target of test [10] is VAX1 (Homo sapiens, UniProt Q5SQQ9 86-172).
Chain of VAX1 (Homo sapiens, UniProt Q5SQQ9 86-172) (Q5SQQ9 86-172): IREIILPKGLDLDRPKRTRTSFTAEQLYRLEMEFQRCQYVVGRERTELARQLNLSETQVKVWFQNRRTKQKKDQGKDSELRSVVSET
Test [11] addresses VAX1 (Homo sapiens, UniProt Q5SQQ9 86-172, T142I).
Test [12] concerns the target VAX1 (Homo sapiens, UniProt Q5SQQ9 86-172, K157R).

Chain of PROP1 (Homo sapiens, UniProt O75360 56-141, R99H) (O75360 56-141 R99H): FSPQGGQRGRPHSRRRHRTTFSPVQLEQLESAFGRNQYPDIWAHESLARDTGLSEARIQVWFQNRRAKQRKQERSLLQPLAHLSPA
Chain of PROP1 (Homo sapiens, UniProt O75360 56-141, F88S) (O75360 56-141 F88S): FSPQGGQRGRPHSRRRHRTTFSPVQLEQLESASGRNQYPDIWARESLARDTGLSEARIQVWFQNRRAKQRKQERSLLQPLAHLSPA
Chain of VAX1 (Homo sapiens, UniProt Q5SQQ9 86-172, T142I) (Q5SQQ9 86-172 T142I): as the sequence (Q5SQQ9 86-172) above, with T57I counted along it
Chain of VAX1 (Homo sapiens, UniProt Q5SQQ9 86-172, K157R) (Q5SQQ9 86-172 K157R): as the sequence (Q5SQQ9 86-172) above, with K72R counted along it

Take CCGCGAGC: the binding signal with PAX4 [1] is 9.36 upbm affinity estimate (log intensity, higher = more binding, comparable within an allelic series); with PAX4 [2] it was 9.36 upbm affinity estimate (log intensity, higher = more binding, comparable within an allelic series); with PAX4 [3] it was 9.27 upbm affinity estimate (log intensity, higher = more binding, comparable within an allelic series); with PAX4 [4] it was 9.16 upbm affinity estimate (log intensity, higher = more binding, comparable within an allelic series); with PAX4 [5], 9.2 upbm affinity estimate (log intensity, higher = more binding, comparable within an allelic series); with PAX4 [6], 9.31 upbm affinity estimate (log intensity, higher = more binding, comparable within an allelic series).

Regarding CCGGGCCC, the binding signal is 9.07 upbm affinity estimate (log intensity, higher = more binding, comparable within an allelic series) with PAX4 [1]; 9.07 upbm affinity estimate (log intensity, higher = more binding, comparable within an allelic series) in the test with PAX4 [2]; 9.07 upbm affinity estimate (log intensity, higher = more binding, comparable within an allelic series) in the test with PAX4 [3]; 9.05 upbm affinity estimate (log intensity, higher = more binding, comparable within an allelic series) in the test with PAX4 [4]; 9 upbm affinity estimate (log intensity, higher = more binding, comparable within an allelic series) in the test with PAX4 [5]; 6.54 upbm affinity estimate (log intensity, higher = more binding, comparable within an allelic series) in the test with PROP1 [7]. In addition, the binding signal with PROP1 [8] was 6.73 upbm affinity estimate (log intensity, higher = more binding, comparable within an allelic series); with PROP1 [9] it was 6.36 upbm affinity estimate (log intensity, higher = more binding, comparable within an allelic series); with PAX4 [6], 9.12 upbm affinity estimate (log intensity, higher = more binding, comparable within an allelic series).

On to GGCGCGAC, for which the binding signal in the test with PAX4 [1] was 9.13 upbm affinity estimate (log intensity, higher = more binding, comparable within an allelic series); in the test with PAX4 [2], 9.13 upbm affinity estimate (log intensity, higher = more binding, comparable within an allelic series); with PAX4 [3], 9.1 upbm affinity estimate (log intensity, higher = more binding, comparable within an allelic series); with PAX4 [4] it was 9.14 upbm affinity estimate (log intensity, higher = more binding, comparable within an allelic series); with PAX4 [5], 9.06 upbm affinity estimate (log intensity, higher = more binding, comparable within an allelic series); with PAX4 [6], 9.21 upbm affinity estimate (log intensity, higher = more binding, comparable within an allelic series).

In the case of CCGTCCGA, the binding signal in the test with PAX4 [1] is 9.27 upbm affinity estimate (log intensity, higher = more binding, comparable within an allelic series); with PAX4 [2], 9.39 upbm affinity estimate (log intensity, higher = more binding, comparable within an allelic series); with PAX4 [3], 9.28 upbm affinity estimate (log intensity, higher = more binding, comparable within an allelic series); with PAX4 [4], 9.26 upbm affinity estimate (log intensity, higher = more binding, comparable within an allelic series); with PAX4 [5] it was 9.27 upbm affinity estimate (log intensity, higher = more binding, comparable within an allelic series); with PROP1 [7], 6.64 upbm affinity estimate (log intensity, higher = more binding, comparable within an allelic series). Moreover, the binding signal with PROP1 [8] is 6.59 upbm affinity estimate (log intensity, higher = more binding, comparable within an allelic series); in the test with PROP1 [9], 6.67 upbm affinity estimate (log intensity, higher = more binding, comparable within an allelic series); with PAX4 [6], 9.25 upbm affinity estimate (log intensity, higher = more binding, comparable within an allelic series).

Consider GAAGCTTC, for which the binding signal was 9.21 upbm affinity estimate (log intensity, higher = more binding, comparable within an allelic series) with PAX4 [1]; 9.26 upbm affinity estimate (log intensity, higher = more binding, comparable within an allelic series) with PAX4 [2]; 9.45 upbm affinity estimate (log intensity, higher = more binding, comparable within an allelic series) with PAX4 [3]; 9.5 upbm affinity estimate (log intensity, higher = more binding, comparable within an allelic series) in the test with PAX4 [4]; 9.42 upbm affinity estimate (log intensity, higher = more binding, comparable within an allelic series) in the test with PAX4 [5]; 6.86 upbm affinity estimate (log intensity, higher = more binding, comparable within an allelic series) in the test with VAX1 [10]. The binding signal with VAX1 [11] was 7.04 upbm affinity estimate (log intensity, higher = more binding, comparable within an allelic series); in the test with PAX4 [6] it was 9.35 upbm affinity estimate (log intensity, higher = more binding, comparable within an allelic series); with VAX1 [12] it was 6.85 upbm affinity estimate (log intensity, higher = more binding, comparable within an allelic series).

Consider CCAGCGCC, for which the binding signal in the test with PAX4 [1] is 9.19 upbm affinity estimate (log intensity, higher = more binding, comparable within an allelic series); with PAX4 [2] it was 9.3 upbm affinity estimate (log intensity, higher = more binding, comparable within an allelic series); with PAX4 [3] it was 9.31 upbm affinity estimate (log intensity, higher = more binding, comparable within an allelic series); in the test with PAX4 [4], 9.31 upbm affinity estimate (log intensity, higher = more binding, comparable within an allelic series); in the test with PAX4 [5] it was 9.23 upbm affinity estimate (log intensity, higher = more binding, comparable within an allelic series); with PAX4 [6], 9.33 upbm affinity estimate (log intensity, higher = more binding, comparable within an allelic series).

GCCAGAGC: the binding signal with PAX4 [1] was 9.17 upbm affinity estimate (log intensity, higher = more binding, comparable within an allelic series); with PAX4 [2], 9.13 upbm affinity estimate (log intensity, higher = more binding, comparable within an allelic series); in the test with PAX4 [3], 9.26 upbm affinity estimate (log intensity, higher = more binding, comparable within an allelic series); with PAX4 [4], 9.3 upbm affinity estimate (log intensity, higher = more binding, comparable within an allelic series); with PAX4 [5] it was 9.28 upbm affinity estimate (log intensity, higher = more binding, comparable within an allelic series); in the test with PAX4 [6], 9.34 upbm affinity estimate (log intensity, higher = more binding, comparable within an allelic series).

In the case of ATTAGCTA, the binding signal is 11.4 upbm affinity estimate (log intensity, higher = more binding, comparable within an allelic series) with PAX4 [1]; 11.7 upbm affinity estimate (log intensity, higher = more binding, comparable within an allelic series) with PAX4 [2]; 11.4 upbm affinity estimate (log intensity, higher = more binding, comparable within an allelic series) with PAX4 [3]; 10.2 upbm affinity estimate (log intensity, higher = more binding, comparable within an allelic series) in the test with PAX4 [4]; 10.6 upbm affinity estimate (log intensity, higher = more binding, comparable within an allelic series) in the test with PAX4 [5]; 10.6 upbm affinity estimate (log intensity, higher = more binding, comparable within an allelic series) with PAX4 [6].

Take ATGTATTA: the binding signal was 11.5 upbm affinity estimate (log intensity, higher = more binding, comparable within an allelic series) in the test with PAX4 [1]; 11.8 upbm affinity estimate (log intensity, higher = more binding, comparable within an allelic series) with PAX4 [2]; 11.4 upbm affinity estimate (log intensity, higher = more binding, comparable within an allelic series) with PAX4 [3]; 10.8 upbm affinity estimate (log intensity, higher = more binding, comparable within an allelic series) in the test with PAX4 [4]; 11 upbm affinity estimate (log intensity, higher = more binding, comparable within an allelic series) with PAX4 [5]; 11 upbm affinity estimate (log intensity, higher = more binding, comparable within an allelic series) with PAX4 [6].

Turning to AGACAGCT, the binding signal with PAX4 [1] is 9.26 upbm affinity estimate (log intensity, higher = more binding, comparable within an allelic series); with PAX4 [2], 9.25 upbm affinity estimate (log intensity, higher = more binding, comparable within an allelic series); with PAX4 [3] it was 9.61 upbm affinity estimate (log intensity, higher = more binding, comparable within an allelic series); with PAX4 [4], 9.5 upbm affinity estimate (log intensity, higher = more binding, comparable within an allelic series); with PAX4 [5], 9.46 upbm affinity estimate (log intensity, higher = more binding, comparable within an allelic series); in the test with PAX4 [6], 9.5 upbm affinity estimate (log intensity, higher = more binding, comparable within an allelic series).
